Source: PubChem
Rows were chosen to be rich in hits. Some 1.1% of all compounds tested hit in one or more screens of this group.
NCOA2 inhibitor = human SRC2 (NCOA2) inhibition; HEK293 GAL4-SRC2 luciferase reporter, luminescence; inhibition, % at 9 µM; 0.17% of 370,000 active; AID 651957;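 active = inhibition above the mean inhibition of all tested compounds plus 3 SD, set per campaign, cut at about 52% in these data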;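 also: 0% = DMSO treated cells and 100% = cells given Gossypol at 36 µM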
GalR3 antag = blocks the human galanin receptor 3; HEK293 GalR3-CNG cAMP membrane potential fluorescence; galR3 body fused to GalR1 C-terminus; inhibition, % at 3 µM; 0.44% of 360,000 active; O60755;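 active = inhibition above the screen-wide average plus 3 SD, cut at about 13% in these data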;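 also: forskolin and galanin both at EC90 stimulate the cells; cAMP rise reported by CNG channel membrane potential dye signal; 0% = forskolin plus galanin with DMSO and 100% = forskolin alone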
Target sequence (O60755 1-299 limits assumed): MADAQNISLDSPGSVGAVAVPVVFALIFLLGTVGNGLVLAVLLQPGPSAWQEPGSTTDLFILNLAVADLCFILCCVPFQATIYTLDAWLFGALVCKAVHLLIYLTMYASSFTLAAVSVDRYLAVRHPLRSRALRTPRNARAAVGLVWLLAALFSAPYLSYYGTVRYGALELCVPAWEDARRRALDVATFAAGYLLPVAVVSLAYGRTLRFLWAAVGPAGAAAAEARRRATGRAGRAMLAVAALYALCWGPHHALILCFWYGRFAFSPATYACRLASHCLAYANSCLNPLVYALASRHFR
NR5A2 inv ag = NR5A2 inverse agonism in reporter assay; HEK293T StAR-luciferase reporter, LRH-1 transfected, 24 h; 0.13% of 360,000 active; O00482; AID 602396; inhibition, % at 3.6 µM;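 active = inhibition above the mean inhibition of all tested compounds plus 3 SD, cut at about 73% in these data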;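 also: 0% = DMSO wells and 100% = reporter-only cells lacking LRH-1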
COUP-TFII inh = inhibitors of human COUP-TFII (NR2F2); HEK293T NGFI-A luciferase reporter, luminescence; 0.7% of 370,000 active; inhibition, % at 8.6 µM; AID 686940; P24468;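 active = inhibition above a per-plate cutoff, mean inhibition of test wells between control levels plus 3 SD, cut at about 38% in these data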;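 also: cells cotransfected with COUP-TFII expression vector driving the NGFI-A reporter; 0% = median of COUP-TF2 test wells and 100% = reporter-only cells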
Target sequence (P24468 whole entry, looked up): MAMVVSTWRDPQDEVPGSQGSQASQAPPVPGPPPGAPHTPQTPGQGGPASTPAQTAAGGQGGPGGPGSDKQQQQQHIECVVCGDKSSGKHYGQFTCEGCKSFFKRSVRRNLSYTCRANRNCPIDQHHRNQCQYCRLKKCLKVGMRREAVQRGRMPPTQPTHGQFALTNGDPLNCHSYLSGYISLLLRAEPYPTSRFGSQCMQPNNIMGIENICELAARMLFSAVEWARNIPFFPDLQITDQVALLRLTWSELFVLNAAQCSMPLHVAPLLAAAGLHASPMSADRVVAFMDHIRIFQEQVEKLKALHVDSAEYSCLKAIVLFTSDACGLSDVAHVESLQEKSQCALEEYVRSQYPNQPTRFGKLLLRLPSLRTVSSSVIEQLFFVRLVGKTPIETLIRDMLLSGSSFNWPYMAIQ
SRC1 inh = human NCOA1 inhibition | Q15788 | HEK293 GAL4-SRC1 luciferase reporter, luminescence | inhibition, % at 3.6 µM | 0.12% of 360,000 active | AID 588354;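 active = inhibition above the campaign mean plus 3 SD, with each screening campaign given its own cutoff, cut at about 60% in these data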;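 also: 0% = DMSO treated cells and 100% = gossypol at 36 µM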
NCOA3 inh = inhibits human SRC3 coactivator. AID 588352. inhibition, % at 3.6 µM. 0.17% of 360,000 active. HEK293 GAL4-SRC3 luciferase reporter, luminescence. Q9Y6Q9;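 active = inhibition above a per-campaign cutoff, the mean of all compounds plus 3 SD, cut at about 60% in these data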;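 also: 0% = DMSO-treated cells and 100% = gossypol-treated cells at 36 µM; higher means less SRC3-driven luciferase light from the GAL4 reporter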
GalR3 antag conf = confirmation of human galanin receptor 3 antagonists; inhibition, % at 3 µM; shares compounds with GalR3 antag; HEK293 GalR3 CNG cAMP biosensor, membrane potential fluorescence; galR3 fused to GalR1 carboxy tail; challenged with forskolin and galanin at EC90; 59% of 1,600 active;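 active = inhibition above the primary screen's cutoff, the mean inhibition of all screened compounds plus 3 SD, cut at about 13% in these data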;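 also: 0% = forskolin plus galanin and 100% = forskolin alone with DMSO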
HEK-CNG parental = counter-screen for GalR3 antagonists: nonspecific agonists in parental HEK-CNG cells. AID 652268. HEK293-CNG parental cells, cAMP membrane potential fluorescence; normalised: DMSO wells 0%, forskolin wells 100%. 10% of 1,600 active. activation, % at 3 µM. shares compounds with GalR3 antag; in the data active = activation above about 1.3%
Numbers without * were called inactive; . = not tested or not shown.

SMILES | NCOA2 inhibitor | GalR3 antag | NR5A2 inv ag | COUP-TFII inh | SRC1 inh | NCOA3 inh | GalR3 antag conf | HEK-CNG parental
COc1ccc(Cn2cc(COC(=O)NCC(C)C)nn2)cc1 | 6 | . | . | -14 | . | . | . | .
COc1cc(-c2nn3c(C4CCCCC4)nnc3s2)cc(OC)c1OC | 7 | 18* | 23 | -16 | 9 | 14 | 8 | 0
CC(=O)c1c(N2CCCC2)nc(=S)n(-c2ccccc2)c1C | -19 | 2 | 8 | -7 | -8 | 7 | . | .
Cc1nccc(-c2ccc(-n3cnc4ccccc43)cc2)n1 | 18 | -3 | 2 | 23 | 21 | 42 | . | .
O=C(COc1cc(Cl)c(Cl)cc1Cl)Nc1ccncc1 | -15 | 13* | 11 | -28 | -4 | -5 | 9 | 0
CCN(CC)S(=O)(=O)c1ccc(O)c(NC(=O)c2ccc(N3CCOCC3)c([N+](=O)[O-])c2)c1 | -19 | 23* | -4 | 3 | 16 | -9 | 11 | 0
CCN(CC)S(=O)(=O)c1ccc(N2CCOCC2)c(NC(=O)COc2ccccc2)c1 | 8 | . | 5 | 8 | 5 | 8 | 13* | 0
Cc1ccc(Nc2ccc(C(=O)O)cc2N)cc1 | -87 | 15* | . | -57 | . | . | 3 | -1
c1ccc(-c2nnc(-c3ccccn3)c(-c3ccccn3)n2)nc1 | -35 | 0 | -2 | -2 | 5 | -2 | . | .
Cc1nc(SCc2nc3ccccc3[nH]2)c2oc3ccc(Br)cc3c2n1 | -11 | 14* | 9 | 1 | 1 | -6 | 28* | 1
COc1ccc2c(c(-c3ccccc3)cn2C)c1-c1ccccc1 | -5 | . | . | -9 | . | . | . | .
CCCCn1c(=O)[nH]c(=O)c2c1nc(Cn1ncc(Cl)c(Cl)c1=O)n2CCC | -15 | 23* | -1 | -6 | -7 | 8 | 20* | 0
Cn1c(=O)c2c(nc(NCCCN3CCOCC3)n2Cc2ccc(Cl)cc2)n(C)c1=O | -13 | 14* | -12 | -2 | 0 | 15 | 15* | 0
OCC[C@@H]1C[C@@H](O)[C@H](O)[C@]2(CCc3ccccc3O2)O1 | 12 | . | -1 | 7 | 6 | -9 | 18* | 0
O=C(CCC1CCCN(c2ncccn2)C1)NCc1ccc(F)c(F)c1 (stereo not drawn) | 24 | 38* | 8 | -2 | -25 | -1 | 8 | 0
COc1cc2c3c(c1)C(C)=CC(C)(C)N3C(=O)C2=O | -12 | 14* | 3 | -7 | -16 | 6 | 9 | 1
Cc1occc1-c1nnc(SCCNCCO)o1 | 9 | 15* | -55 | -10 | -2 | 2 | 5 | 0
CC1CCN(C(=O)/C(=C\c2cccs2)NC(=O)c2ccccc2)CC1 | 6 | 19* | 22 | -13 | -26 | 4 | 8 | 0
COc1cccc(CNc2nc3cc(-c4ccc(C)cc4)sc3c(=O)n2C)c1OC | -34 | -9 | -28 | 5 | -20 | -74 | . | .
Cc1cc(C(=O)COc2cccnc2[N+](=O)[O-])c(C)n1Cc1cccs1 | 22 | 1 | -19 | 23 | 8 | 31 | . | .
CC1C(=O)N(Cc2cccc(F)c2)c2ccccc2N1C(=O)c1ccccc1 (stereo not drawn) | -8 | -9 | -9 | -16 | -11 | -1 | . | .
O=C(CCN1C(=O)/C(=C/c2ccccc2Cl)SC1=S)Nc1ccccn1 | -1 | 1 | 4 | 6 | -6 | 0 | . | .
CCSc1nsc(NC(=O)Nc2cccc(F)c2)n1 | 10 | 69* | 23 | 34 | 22 | 45 | 28* | -1
C[C@@H]1O[C@@H](n2c3ccc(Cl)cc3c3ccc4c5cc(Cl)ccc5[nH]c4c32)[C@H](O)[C@H](O)[C@H]1O | -6 | . | . | -20 | . | . | . | .
CN(c1ccccc1)S(=O)(=O)c1ccc(NC(=O)c2ccc(-c3ccccc3)cc2)cc1 | 15 | -2 | 5 | 13 | -9 | 20 | . | .
SMILES | NCOA2 inhibitor | GalR3 antag | NR5A2 inv ag | COUP-TFII inh | SRC1 inh | NCOA3 inh | GalR3 antag conf | HEK-CNG parental
CN[C@H]1C[C@H]2c3[nH]c4cccc(-c5ccc6c(c5)OCO6)c4c3CCN2C[C@H]1[C@H](C)O | -22 | . | . | -9 | . | . | . | .
Cc1cc(=O)[nH]c(SCC(=O)Nc2cccc(C)c2C)n1 | 3 | . | . | 13 | . | . | . | .
CC(=O)c1sc(Nc2nc3ccc(F)cc3s2)nc1C | -74 | -2 | -92 | -43 | -72 | -45 | . | .
O=C(N/N=C/c1cc(Cl)ccc1O)C(=O)Nc1ccccc1OC(F)(F)C(F)F | -2 | 22* | -13 | 18 | 37 | 68* | 66* | -1
CC(C)OCCCNC(=O)C1CCC(CNS(=O)(=O)c2ccccc2)CC1 (stereo not drawn) | 9 | 26* | 1 | 8 | -15 | -3 | 4 | 0
CCn1c2ccccc2c2cc(NC(=O)COC(=O)c3cccc(F)c3)ccc21 | -5 | . | . | -13 | . | . | . | .
COc1ccc(C(=O)NC(=S)Nc2ccc(CN3CCCCC3)cc2)cc1Cl | 28 | 15* | -4 | -6 | -8 | 14 | 7 | 9.7*
COc1ccc(OC)c(-c2nnc3n2N=C(c2ccc(OC)c(OC4CCCC4)c2)CS3)c1 | 25 | 1 | 24 | -28 | 16 | 8 | . | .
Cc1cc(C(=O)N/N=C(\CCC(=O)O)c2cccs2)c2ccccc2n1 | 12 | 17* | 9 | 9 | 4 | 10 | -5 | 1
CCOc1ccc(-n2c(SCC(=O)Nc3ccc(S(=O)(=O)Nc4nccs4)cc3)nnc2-c2ccco2)cc1 | -3 | . | . | -30 | . | . | . | .
O=C(Nc1ccc(Br)cc1F)c1ccncc1 | -21 | 22* | -6 | -33 | -4 | -20 | 15* | 0
CCCc1cc(-c2[nH]ncc2-c2ccc(C(=O)OCC)o2)c(O)cc1O | -8 | 31* | 12 | -1 | 2 | 12 | 17* | -1
S=c1nc(Cc2ccccc2)[nH]c2ccccc12 | 9 | 3 | -13 | -8 | 6 | 22 | . | .
CN(C)/C=N/c1nc2nccc(-c3cccs3)n2n1 | -2 | 13* | 2 | -34 | -8 | 7 | -1 | 0
CC(C)N1CCCCC(NC(=O)c2ccc(-c3ccccc3)cc2)C1=O (stereo not drawn) | -24 | . | . | 0 | . | . | . | .
COCCNc1nc(NCc2cccc(OC)c2)c2sccc2n1 | -3 | 0 | 8 | 19 | -21 | -16 | . | .
O=C1CSc2ccc(C(=O)N3CCCC(C(=O)N4CCCN(Cc5ccccc5)CC4)C3)cc2N1 (stereo not drawn) | 0 | . | . | 0 | . | . | . | .
COc1ccc(O)c(/C=N/NC(=O)c2ccc(CSc3nc(C)cc(C)n3)cc2)c1 | 40 | 4 | 5 | 17 | 18 | 26 | . | .
